Consider 32 compounds from PubChem BioAssay AID1532 (PCMD, 2009).

The whole screen tested about 110,000 compounds, of which about 420 (0.38%) were called active. Rule as the data show it: active = inhibition above about 30% (passing the limit was not always enough); inconclusive = no clear call, values can overlap the other calls. What follows is part of a selection rich in actives, with near analogues and random picks from the rest.

The assay concerns RmlC (dTDP-4-dehydrorhamnose 3,5-epimerase) and RmlD (dTDP-4-dehydrorhamnose reductase), coupled enzyme assay. The experiment in a line: RmlC and RmlD coupled enzyme inhibitors, primary screen, biochemical, 384-well, compound mixtures, retest (AID 1532). To be noted: 384-well mixture HTS, at 5.5 µM, stronger effect = higher value.
Where [1] appears, read: measured here: mean retest inhibition.

Usually inhibition stands for the change of the read-out against control, counted positive when it falls. Regarding `CC1(C)CC[C@]2(C(=O)O)CC[C@]3(C)C(=CCC4[C@@]5(C)CC[C@H](O)C(C)(C)C5[C@H](O)C[C@]43C)[C@@H]2C1` (stereo partly drawn), the inhibition was -10.3% (inactive).
The same measure, in the same setting: under `COc1cc(OC)c2ccc(=O)oc2c1C(CCN1CCN(c2ccccc2)CC1)c1ccc2c(c1)OCO2` (stereo not drawn) stands -3.48% (inactive); under `COC(C[C@H](O)CC(=O)COCc1ccccc1)OC`, -6.86% (inactive); under `COC(C[C@H](O)CC(=O)[C@@H](C)OCc1ccccc1)OC`, 5.9% (inactive).
Still for that read-out and setting: under `O=c1[nH]snc1-c1c(Cl)cccc1Cl` stands -15.8% (inactive).
`CCOC(=O)/C=C/c1ccc(C(F)(F)F)cc1S(=O)(=O)NC(C)(C)C`: the inhibition is 32.4% (inactive). The inhibition under setting [1] was -3.06%.
Turning to `CN1CCCc2cc(C#N)c(=O)[nH]c21`, the inhibition is 48.2% (active). Further, the inhibition under setting [1] came out at 113%.
In the case of `COc1ccc(CNC(=O)c2cc3c(=O)n4ccccc4nc3n(CC3CCCO3)c2=N)cc1` (stereo not drawn), the inhibition was -12.4% (inactive).
Same read-out and setting: under `OCC[C@H]1C[C@H](O)[C@@H](O)[C@]2(CCCCO2)O1` stands 7.31% (inactive).
On the same count and under the same terms, under `C[C@@H]1NC(=O)c2cc([N+](=O)[O-])cc(F)c2NCCC[C@@H](C(N)=O)NC(=O)[C@H](CC(N)=O)NC1=O` stands 5.67% (inactive).
As to `O=C(NCc1ccccc1)c1onc(CSc2ccncc2)c1C(=O)NCc1ccccc1`, the inhibition is 2.05% (inactive).
`O=c1oc2cc(O)ccc2cc1-c1ccc(F)cc1`: the inhibition is 136% (active). In addition, the inhibition under setting [1] stood at 118%.
On to `NC(N)=NCCCc1cn(CC(=O)N2CCNCC2)nn1`, for which the inhibition is -8.74% (inactive).
Same read-out and setting: under `COC(C[C@@H](O)[C@H](C)[C@H](O)COCc1ccccc1)OC` stands 2.05% (inactive); under `COC(=O)COc1ccc2oc(=O)cc(C)c2c1`, 10.6% (inactive).
Consider `C#Cc1ccc([C@@H]2C=C(C(=O)O)O[C@H](OCCCCO)C2)cc1`, for which the inhibition was -5.63% (inactive).
Same read-out and setting: under `CCOC(=O)c1sc(NC(=O)CSc2nc3c(c(=O)n2-c2ccccc2)SCC3)c(C(=O)OCC)c1C` stands -104% (inactive).
As to `CC1(C)C=C2[C@H]3CC[C@@H]4[C@@]5(C)CCC(=O)C(C)(C)[C@@H]5CC[C@@]4(C)[C@]3(C)CC[C@@]2(C(=O)O)CC1`, the inhibition is 9.38% (inactive).
Same read-out and setting: under `Cc1nc(C(=O)Nc2ccc(Cl)cc2)sc1C1(C)CC(c2ccccc2)=NO1` (stereo not drawn) stands 7.11% (inactive); under `CCOC(=O)c1ccc(NC(=O)c2c(N)n(C)c(=O)[nH]c2=O)cc1`, 8.64% (inactive); under `C#CCOCCOCCOCCNc1nc(N2CCN(C(=O)C([C@@H](C)CC)n3cc(C(N)COC(=O)C(F)(F)F)nn3)CC2)nc(N2CCN(C(=O)[C@H](Cc3ccc(O)cc3)n3cc(C(N)[C@H](C)CC)nn3)CC2)n1` (stereo partly drawn), -15.9% (inactive).
Same read-out and setting: under `CC(C)=CCC/C(C)=C/C(=O)O` stands 2.81% (inactive); under `O=C(NC1CC1)C1=C[C@H](c2c[nH]c3ccccc23)C[C@H](OCc2ccc(CO)cc2)O1`, 7.9% (inactive); under `Cn1ccnc1-c1nnn(-c2ccc(F)cc2)n1`, -8.61% (inactive).
For `O=c1c(-c2ccccc2)coc2cc(O)ccc12`, the inhibition is 44.3% (inactive). The inhibition under setting [1] was found to be 18%.
For `CCO[C@H]1OC(C(=O)N2CCN(Cc3ccccc3)CC2)=C[C@@H](c2cn(C(C)=O)c3ccccc23)[C@@H]1CCCO` the same measures were 77% (inactive) and 8.54%.
For `Cc1c(NC(=O)c2coc(=O)c(Br)c2)c(=O)n(-c2ccccc2)n1C` the same measures were 75.6% (active) and 104%.
For `COC(=O)c1ccc(C(NC(=O)OCc2ccccc2)/C(F)=C/[C@@H](C)C(=O)O)cc1` (stereo partly drawn), the inhibition is 3.33% (inactive).
Still for that read-out and setting: under `CC(C)[C@@H]1NC(=O)c2cc([N+](=O)[O-])cc(I)c2NCCC[C@@H](C(=O)NC(CC(=O)O)C(N)=O)NC(=O)[C@H](CO)NC1=O` (stereo partly drawn) stands -19.9% (inactive); under `COc1ccc(C2/C=C\CN(S(=O)(=O)c3cccs3)CC(=O)N2Cc2ccc(F)cc2)cc1` (stereo not drawn), -18.6% (inactive); under `CN(Cc1ccccc1)C(=O)COc1ccccc1`, -9.33% (inactive).
On the same count and under the same terms, under `COc1ccc2c(c1)CCNC2Cc1ccc(OC)c(O)c1` (stereo not drawn) stands -40.5% (inactive).
